According to the supplement of paper PMC11732987, “Enantioselective OTUD7B fragment discovery through chemoproteomics screening and high-throughput optimisation” (Communications Chemistry, 2025):
Unmarked numbers belong to inactive results.

Columns and labels:
Test in all cases: log2 ratio of Biotin-Ahx-Ub-VS probe labelling (fragment/DMSO); higher = less target engagement (more negative = stronger competition), active = hit call of the paper (q ≤ 0.05, log2 ratio ≤ -1)
Details in all cases: compound concentration: 200 uM; treatment time: 3 h
ALG13 = target: T1, ALG13 (UniProt Q9NP73)
T1 sequence (whole entry): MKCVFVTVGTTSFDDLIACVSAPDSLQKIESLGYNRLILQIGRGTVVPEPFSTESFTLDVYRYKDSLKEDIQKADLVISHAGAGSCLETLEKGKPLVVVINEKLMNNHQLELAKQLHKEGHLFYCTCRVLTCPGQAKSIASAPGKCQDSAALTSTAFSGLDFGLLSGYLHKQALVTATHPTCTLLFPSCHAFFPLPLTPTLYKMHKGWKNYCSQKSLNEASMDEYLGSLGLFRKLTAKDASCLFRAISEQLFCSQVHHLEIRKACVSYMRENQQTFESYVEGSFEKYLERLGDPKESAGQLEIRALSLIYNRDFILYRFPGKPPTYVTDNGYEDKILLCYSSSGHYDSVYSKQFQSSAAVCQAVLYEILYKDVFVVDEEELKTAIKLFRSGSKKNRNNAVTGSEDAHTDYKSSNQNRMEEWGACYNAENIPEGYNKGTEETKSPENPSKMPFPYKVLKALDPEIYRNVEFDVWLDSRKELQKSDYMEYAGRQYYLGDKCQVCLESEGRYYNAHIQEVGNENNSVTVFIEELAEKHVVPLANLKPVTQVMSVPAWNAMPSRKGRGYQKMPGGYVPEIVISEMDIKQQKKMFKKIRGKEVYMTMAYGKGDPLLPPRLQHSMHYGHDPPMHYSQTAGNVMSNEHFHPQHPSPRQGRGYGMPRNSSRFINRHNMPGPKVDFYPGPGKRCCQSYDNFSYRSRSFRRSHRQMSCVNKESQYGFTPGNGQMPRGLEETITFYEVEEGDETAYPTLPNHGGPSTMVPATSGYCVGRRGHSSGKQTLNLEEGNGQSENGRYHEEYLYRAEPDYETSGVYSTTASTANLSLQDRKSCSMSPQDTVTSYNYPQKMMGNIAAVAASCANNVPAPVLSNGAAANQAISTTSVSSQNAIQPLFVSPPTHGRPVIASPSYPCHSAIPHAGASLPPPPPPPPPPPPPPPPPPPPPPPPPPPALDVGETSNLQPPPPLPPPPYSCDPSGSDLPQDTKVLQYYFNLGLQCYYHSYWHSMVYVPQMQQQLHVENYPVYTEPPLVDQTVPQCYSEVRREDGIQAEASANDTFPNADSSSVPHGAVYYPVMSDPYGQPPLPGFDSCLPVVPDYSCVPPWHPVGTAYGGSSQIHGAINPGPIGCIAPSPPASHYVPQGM
Outline: (§1)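 Fragment (200 µM) or vehicle was incubated for 3 h with triplicate HEK293T lysate samples of 495 µg, which were then treated with Biotin-Ahx-Ub-VS at 0.5 µM final for 1 h. Labelled DUBs were enriched on NeutrAvidin, digested with LysC and trypsin, and analysed by diaPASEF LC-MS/MS. Values are average log2 fragment/vehicle ratios from an unpaired t-test on global-median-normalised Spectronaut label-free quantities, using proteins with ≥2 unique peptides.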

ATXN3 = ATXN3 (UniProt P54252)
Outline: as §1

BAP1 = target: T2, BAP1 (UniProt Q92560)
T2 sequence (whole entry): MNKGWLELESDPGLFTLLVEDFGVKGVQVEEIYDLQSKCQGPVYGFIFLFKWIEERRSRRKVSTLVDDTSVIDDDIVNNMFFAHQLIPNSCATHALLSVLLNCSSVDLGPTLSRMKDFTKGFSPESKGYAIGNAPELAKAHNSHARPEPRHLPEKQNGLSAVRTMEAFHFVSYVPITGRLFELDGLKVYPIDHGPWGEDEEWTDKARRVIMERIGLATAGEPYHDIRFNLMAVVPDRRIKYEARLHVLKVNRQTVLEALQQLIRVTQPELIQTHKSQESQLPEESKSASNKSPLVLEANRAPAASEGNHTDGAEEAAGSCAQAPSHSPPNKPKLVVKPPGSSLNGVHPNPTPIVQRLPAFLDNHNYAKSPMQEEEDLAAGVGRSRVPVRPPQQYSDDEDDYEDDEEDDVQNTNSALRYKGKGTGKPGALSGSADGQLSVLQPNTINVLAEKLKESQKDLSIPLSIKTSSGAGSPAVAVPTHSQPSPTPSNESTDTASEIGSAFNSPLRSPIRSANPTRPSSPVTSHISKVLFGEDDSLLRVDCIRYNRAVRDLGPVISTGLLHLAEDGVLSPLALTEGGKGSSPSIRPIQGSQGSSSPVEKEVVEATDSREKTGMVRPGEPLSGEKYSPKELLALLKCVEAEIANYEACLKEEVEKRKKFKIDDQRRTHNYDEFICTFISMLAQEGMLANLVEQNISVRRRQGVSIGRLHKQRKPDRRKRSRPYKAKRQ
Outline: as §1

EIF3F = EIF3F (UniProt O00303)
Outline: as §1

EIF3H = EIF3H (UniProt O15372)
Outline: as §1

FAM105A = target: T3, FAM105A (UniProt Q9NUU6)
T3 sequence (whole entry): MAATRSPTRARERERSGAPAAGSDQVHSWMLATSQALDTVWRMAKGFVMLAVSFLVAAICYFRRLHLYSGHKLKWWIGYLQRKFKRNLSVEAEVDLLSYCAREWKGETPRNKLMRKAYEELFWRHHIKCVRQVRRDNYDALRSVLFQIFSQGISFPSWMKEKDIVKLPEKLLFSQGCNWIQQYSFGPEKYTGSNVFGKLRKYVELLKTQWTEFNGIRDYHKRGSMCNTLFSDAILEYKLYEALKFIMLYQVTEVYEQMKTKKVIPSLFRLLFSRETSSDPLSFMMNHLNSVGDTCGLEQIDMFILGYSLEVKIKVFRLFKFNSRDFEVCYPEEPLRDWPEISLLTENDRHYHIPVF
Outline: as §1

OTUB1 = OTUB1 (UniProt Q96FW1)
Outline: as §1

OTUD4 = target: T4, OTUD4 (UniProt Q01804)
T4 sequence (whole entry): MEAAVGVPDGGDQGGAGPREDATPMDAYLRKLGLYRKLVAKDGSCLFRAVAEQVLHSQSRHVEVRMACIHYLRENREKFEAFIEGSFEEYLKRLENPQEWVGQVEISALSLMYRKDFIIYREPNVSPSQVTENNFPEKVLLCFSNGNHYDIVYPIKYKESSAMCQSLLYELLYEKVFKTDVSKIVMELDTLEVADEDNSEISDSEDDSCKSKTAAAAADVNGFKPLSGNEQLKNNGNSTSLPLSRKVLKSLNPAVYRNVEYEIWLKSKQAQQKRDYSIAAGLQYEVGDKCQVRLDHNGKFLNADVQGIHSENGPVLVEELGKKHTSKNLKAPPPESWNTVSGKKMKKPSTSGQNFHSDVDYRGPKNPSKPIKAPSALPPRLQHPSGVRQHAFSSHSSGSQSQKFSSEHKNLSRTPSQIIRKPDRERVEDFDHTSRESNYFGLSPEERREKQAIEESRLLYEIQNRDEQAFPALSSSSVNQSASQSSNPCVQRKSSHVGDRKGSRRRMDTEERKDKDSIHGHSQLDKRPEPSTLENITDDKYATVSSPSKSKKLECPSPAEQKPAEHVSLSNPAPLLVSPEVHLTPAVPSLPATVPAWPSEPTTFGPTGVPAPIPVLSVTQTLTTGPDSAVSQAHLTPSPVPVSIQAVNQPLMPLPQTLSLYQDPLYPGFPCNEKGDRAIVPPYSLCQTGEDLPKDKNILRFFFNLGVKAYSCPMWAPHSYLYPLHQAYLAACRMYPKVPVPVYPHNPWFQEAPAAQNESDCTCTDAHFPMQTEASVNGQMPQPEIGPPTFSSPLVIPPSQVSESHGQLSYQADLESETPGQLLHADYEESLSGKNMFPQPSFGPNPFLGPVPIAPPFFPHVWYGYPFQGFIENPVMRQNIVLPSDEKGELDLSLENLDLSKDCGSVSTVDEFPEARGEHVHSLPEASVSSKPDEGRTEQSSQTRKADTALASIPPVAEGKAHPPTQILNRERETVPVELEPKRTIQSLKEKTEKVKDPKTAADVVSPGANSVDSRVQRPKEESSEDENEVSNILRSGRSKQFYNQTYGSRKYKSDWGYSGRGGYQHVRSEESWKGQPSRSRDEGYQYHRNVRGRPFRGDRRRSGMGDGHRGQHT
Outline: as §1

OTUD5 = target: T5, OTUD5 (UniProt Q96G74)
T5 sequence (whole entry): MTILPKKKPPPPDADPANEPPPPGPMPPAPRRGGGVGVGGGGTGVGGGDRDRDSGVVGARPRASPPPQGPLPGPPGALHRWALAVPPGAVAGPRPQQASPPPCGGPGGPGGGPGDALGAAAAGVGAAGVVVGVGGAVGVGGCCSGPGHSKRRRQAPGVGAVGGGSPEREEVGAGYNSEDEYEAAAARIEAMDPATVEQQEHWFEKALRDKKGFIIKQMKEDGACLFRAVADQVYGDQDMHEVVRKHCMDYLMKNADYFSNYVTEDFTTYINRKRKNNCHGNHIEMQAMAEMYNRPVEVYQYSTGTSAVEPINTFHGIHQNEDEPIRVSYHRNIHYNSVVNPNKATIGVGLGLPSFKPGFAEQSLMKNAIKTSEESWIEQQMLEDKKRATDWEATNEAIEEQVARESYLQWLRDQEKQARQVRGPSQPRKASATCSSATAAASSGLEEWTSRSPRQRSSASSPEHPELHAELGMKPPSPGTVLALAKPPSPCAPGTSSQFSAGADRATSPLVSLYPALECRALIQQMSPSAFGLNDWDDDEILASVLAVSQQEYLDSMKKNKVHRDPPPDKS
Outline: as §1

Chain of OTUB1 (Q96FW1 whole entry): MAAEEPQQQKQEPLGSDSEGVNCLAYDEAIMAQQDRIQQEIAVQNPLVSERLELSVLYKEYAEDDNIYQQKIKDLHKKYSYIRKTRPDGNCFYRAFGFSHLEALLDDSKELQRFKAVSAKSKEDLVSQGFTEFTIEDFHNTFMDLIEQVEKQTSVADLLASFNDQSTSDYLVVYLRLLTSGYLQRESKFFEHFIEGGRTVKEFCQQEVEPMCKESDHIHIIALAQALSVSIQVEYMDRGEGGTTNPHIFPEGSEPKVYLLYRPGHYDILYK
Chain of EIF3F (O00303 whole entry): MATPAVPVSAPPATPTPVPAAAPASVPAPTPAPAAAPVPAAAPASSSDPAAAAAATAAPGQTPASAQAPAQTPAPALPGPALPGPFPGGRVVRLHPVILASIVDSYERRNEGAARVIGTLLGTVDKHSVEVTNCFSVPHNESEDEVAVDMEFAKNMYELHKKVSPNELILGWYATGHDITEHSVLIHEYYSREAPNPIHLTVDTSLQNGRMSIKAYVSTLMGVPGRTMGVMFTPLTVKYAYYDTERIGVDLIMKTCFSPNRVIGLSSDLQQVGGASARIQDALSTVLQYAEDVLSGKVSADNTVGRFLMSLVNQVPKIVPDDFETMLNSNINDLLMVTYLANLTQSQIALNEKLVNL
Chain of ATXN3 (P54252 whole entry): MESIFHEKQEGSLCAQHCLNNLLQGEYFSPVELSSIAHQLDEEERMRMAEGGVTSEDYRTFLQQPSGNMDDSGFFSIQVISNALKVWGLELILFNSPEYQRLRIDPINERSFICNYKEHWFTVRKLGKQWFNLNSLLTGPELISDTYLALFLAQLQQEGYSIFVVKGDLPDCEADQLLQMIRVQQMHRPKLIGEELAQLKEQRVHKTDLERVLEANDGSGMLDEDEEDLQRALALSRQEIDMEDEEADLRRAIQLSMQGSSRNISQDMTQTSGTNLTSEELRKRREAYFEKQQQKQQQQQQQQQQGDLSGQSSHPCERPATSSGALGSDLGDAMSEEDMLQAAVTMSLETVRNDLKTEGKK
Chain of EIF3H (O15372 whole entry): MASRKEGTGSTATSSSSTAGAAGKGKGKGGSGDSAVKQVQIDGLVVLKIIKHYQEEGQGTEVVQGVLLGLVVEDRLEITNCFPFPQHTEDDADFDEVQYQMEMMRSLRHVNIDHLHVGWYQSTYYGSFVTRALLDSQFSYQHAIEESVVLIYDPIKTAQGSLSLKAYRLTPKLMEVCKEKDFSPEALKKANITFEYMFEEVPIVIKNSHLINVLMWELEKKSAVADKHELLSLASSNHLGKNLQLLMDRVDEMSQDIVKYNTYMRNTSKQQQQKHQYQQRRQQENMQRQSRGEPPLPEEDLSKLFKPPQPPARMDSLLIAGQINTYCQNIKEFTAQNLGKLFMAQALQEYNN

| Compound | log2 ratio of Biotin-Ahx-Ub-VS probe labelling (ALG13) | log2 ratio of Biotin-Ahx-Ub-VS probe labelling (ATXN3) | log2 ratio of Biotin-Ahx-Ub-VS probe labelling (BAP1) | log2 ratio of Biotin-Ahx-Ub-VS probe labelling (EIF3F) | log2 ratio of Biotin-Ahx-Ub-VS probe labelling (EIF3H) | log2 ratio of Biotin-Ahx-Ub-VS probe labelling (FAM105A) | log2 ratio of Biotin-Ahx-Ub-VS probe labelling (OTUB1) | log2 ratio of Biotin-Ahx-Ub-VS probe labelling (OTUD4) | log2 ratio of Biotin-Ahx-Ub-VS probe labelling (OTUD5) |
| --- | --- | --- | --- | --- | --- | --- | --- | --- | --- |
| Cc1ncsc1CCNC(=O)CCl | -1.18 (active) | 0.0484 | -0.27 | 0.501 | 0.195 | 0.185 | 0.885 | -0.271 | 0.163 |
| Cc1cc(C2CCCN2C(=O)CCl)nn1C.Cl (stereo unspecified) | 0.0249 | -0.374 | -0.0558 | -0.11 | -0.0784 | 0.201 | -0.0124 | -0.0857 | -0.157 |
| Cc1c(NC(=O)CCl)c(=O)n(-c2ccccc2)n1C | 0.0604 | -0.0623 | -1.12 (active) | -0.188 | 0.333 | -0.533 | -0.0746 | 0.11 | -0.0203 |
| O=C(CCl)Nc1cc2c(cc1Cl)OCCO2 | -0.314 | 0.00781 | -3.65 (active) | -0.138 | 0.0273 | 0.123 | 0.157 | -0.327 | -0.173 |
| O=C(CCl)N1CCc2nc[nH]c2C1c1ccc(Cl)cc1 (stereo unspecified) | -0.0235 | -0.508 | -1.65 (active) | -0.277 | 0.263 | 0.102 | 0.00111 | -0.508 | -1.26 (active) |
| CN(Cc1nc2ccccc2[nH]1)C(=O)CCl.Cl | 0.0974 | -0.483 | -0.482 | -0.447 | 0.225 | -0.213 | -0.189 | 0.0195 | -0.483 |
| Cn1cc(CN(Cc2ccc(Cl)cc2)C(=O)CCl)cn1 | -0.382 | -0.833 | -0.944 | -0.0957 | 0.132 | -0.189 | -0.095 | 0.0527 | -0.592 |
| C#Cc1cccc(NC(=O)CCl)c1 | -0.0771 | -0.239 | -3.08 (active) | -0.206 | 0.0977 | 0.233 | -0.135 | -0.211 | -0.288 |
| Cc1ccc(C)c(NC(=O)CCl)c1 | 0.0947 | -0.548 | -3.51 (active) | -0.246 | 0.0185 | -0.0979 | -0.23 | -0.598 | -0.833 |
| Cc1ccn2cc(CNC(=O)CCl)nc2c1.Cl | 0.193 | -0.103 | -1.14 (active) | -0.185 | 0.253 | 0.254 | 0.0771 | -0.505 | -0.214 |
| O=C(CCl)N1CC2(CCOCC2)C1 | -0.597 | -0.356 | -0.382 | 0.0073 | 0.061 | -0.00776 | -0.183 | -0.122 | -0.493 |
| CC(NC(=O)CCl)c1ccc2[nH]ncc2c1 (stereo unspecified) | 0.186 | -0.431 | -3.42 (active) | -0.607 | -0.275 | -0.234 | -0.374 | -0.637 | -0.509 |
| CS(=O)(=O)c1ccc(CNC(=O)CCl)cc1 | -0.0665 | -0.381 | -3.17 (active) | -0.177 | -0.0369 | -0.0581 | -0.0582 | -0.317 | -0.368 |
| CCN(Cc1ccc(C#N)cc1F)C(=O)CCl | 0.0792 | -1.1 (active) | -0.691 | -0.201 | 0.0146 | 0.124 | -0.377 | -0.686 | -0.653 |
